High-throughput results (PubChem)
Compounds with a hit are over-represented: about 9.9% of the library has one in this group of screens.
HPGD block – inhibitors of human 15-hydroxyprostaglandin dehydrogenase (HPGD). purified HPGD, NADH fluorescence kinetic, PGE2 substrate. Potency, µM, inactives show top-dose activity change, negative = inhibition, hits mostly inhibitors. actives 4.3% (n = 150,000). AID 894
Target sequence (P15428 whole entry, looked up): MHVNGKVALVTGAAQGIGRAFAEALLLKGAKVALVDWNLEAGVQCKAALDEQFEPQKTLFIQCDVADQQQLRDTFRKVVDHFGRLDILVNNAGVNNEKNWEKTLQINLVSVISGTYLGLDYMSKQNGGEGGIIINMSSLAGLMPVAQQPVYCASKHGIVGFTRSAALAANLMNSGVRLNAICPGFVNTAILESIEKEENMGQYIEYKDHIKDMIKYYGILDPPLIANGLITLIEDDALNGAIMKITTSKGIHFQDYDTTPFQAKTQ
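NADH formation kinetics: reaction with 30 uM PGE2 and 1 mM NAD+ (final), 20 nM enzyme, Tris-HCl pH 8 with Tween 20, after 15 min compound preincubation at room temperature. Fluorescence change, last versus first of five reads.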
KDM4E inh – JMJD2E (human) inhibition; B2RXH2; JMJD2E catalytic domain, FDH-coupled NADH fluorescence (FDH is formaldehyde dehydrogenase); Potency, µM (series often up to 57.1 µM), without a hit: at the highest dose activity change, negative = inhibition, most hits filed as inhibitors; actives 1.6% (n = 230,000);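 also: 0% = wells with enzyme and -100% = buffer wells without enzyme; nearly all actives have a fitted effect of over 50% in size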
Tau ThT inhib – tau fibrillization inhibition (ThT binding) | Potency, µM (doses to about 57.4 µM), for inactives: at the highest dose activity, negative = inhibition, hits mostly inhibitors | recombinant tau K18 P301L, heparin-induced fibrillization, ThT fluorescence | actives 2.1% (n = 270,000) | P10636; active = well fitted curve in the direction sought with a large enough effect; inconclusive = small, poorly fitted or top-dose-only effect, or another doubt; inactive = no such curve, though single readings can be large; an effect the other way counts as inactive or inconclusive; also: nearly all actives have a fitted effect of over 55% in size
Target sequence (P10636 561-689 P618L limits assumed): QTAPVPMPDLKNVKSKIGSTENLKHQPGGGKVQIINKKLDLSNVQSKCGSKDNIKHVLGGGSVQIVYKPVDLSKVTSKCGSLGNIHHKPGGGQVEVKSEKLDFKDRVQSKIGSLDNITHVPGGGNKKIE
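Using a mix of unlabeled (15 uM) and Alexa 594-labeled (0.24 uM) tau K18 P301L, heparin-triggered fibrillization over 6 hr at 37 C was scored by ThT fluorescence.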
ALDH1A1 inh – blocks purified human ALDH1A1 activity; Purified ALDH1A1, NADH fluorescence, propionaldehyde substrate; AID 1030; Potency, µM (doses to about 75.3 µM), for the others: top-dose activity, negative = inhibition, actives largely listed as inhibitors; P00352; actives 7.3% (n = 220,000);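 also: plate controls were no enzyme wells and a reference inhibitor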
Tau fluor counter – counter-screen for tau fibril formation inhibitors. tau K18 P301L Alexa594 fluorescence, heparin fibrillization. Potency, µM (top dose mostly 57.7 µM), for the others: top-dose activity change, negative = decrease. actives 0.93% (n = 280,000); active = well fitted curve in the direction sought with a large enough effect; inconclusive = small, poorly fitted or top-dose-only effect, or another doubt; inactive = no such curve, though single readings can be large; an effect the other way counts as inactive or inconclusive; also: nearly all actives have a fitted effect of over 55% in size
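Human tau K18 P301L (15 uM unlabeled, 0.24 uM Alexa 594-labeled) in 100 mM sodium acetate pH 7 with 20 uM heparin, 6 hr at 37 C. ThT 30 uM added, 1 hr ambient; Alexa 594 FP and total fluorescence read at 555/632 nm.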
Tau fibril FP – blocks human tau fibril formation measured by polarization; P10636; K18 P301L tau heparin fibrillization, Alexa594 FP, 6 h; Potency, µM (titrated, usually from 57.7 µM), for inactives: at the top dose activity, negative = inhibition, usual class: inhibitors; actives 0.39% (n = 280,000); AID 1468; active = well fitted curve in the direction sought with a large enough effect; inconclusive = small, poorly fitted or top-dose-only effect, or another doubt; inactive = no such curve, though single readings can be large; an effect the other way counts as inactive or inconclusive; also: nearly all actives have a fitted effect of over 55% in size
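Human tau K18 […] P301L fragment, 15 uM unlabeled plus 0.24 uM Alexa 594-labeled tau (final), with compound and 20 uM heparin in 100 mM sodium acetate pH 7; 6 hr at 37 C, then Alexa 594 FP read.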
The depositor's hits bear a star; [ ] = another dose, or the depositor's remark. Unless noted, calls follow the shape of the dose curve; as a rule, active = well fitted inhibition curve with a large enough effect (not every such curve was filed as active); inconclusive = small, poorly fitted or top-dose-only effect, or another doubt; inactive = no such curve, though single readings can be large or run the other way. Unless noted, % is scaled to controls: 0 for no effect and ±100 for the full control effect; potency is read from the fitted curve at half-maximal effect.

COc1ccc(C(=O)NC(=S)Nc2ccccc2N2CCOCC2)cc1[N+](=O)[O-] was read as HPGD block -13.4%, KDM4E inh -8.7%, Tau ThT inhib -14.4%, ALDH1A1 inh 7.08µM*, Tau fluor counter inconclusive and Tau fibril FP -9.1%.
For CC1CCN(C(=O)COc2cccc3c2CCN(Cc2ccccc2)C3=O)CC1 the results were KDM4E inh 5.5%, Tau ThT inhib -12.7%, ALDH1A1 inh 28.2µM*, Tau fluor counter -5.4% and Tau fibril FP 1.7%.
For CN(C)/C=C(\C#N)C(=O)N/N=C/c1ccccc1 the results were KDM4E inh -12.0%, Tau ThT inhib -3.8%, ALDH1A1 inh inconclusive, Tau fluor counter -3.9% and Tau fibril FP 0.5%.
Screening CCOc1ccc(C(C)C)cc1S(=O)(=O)N1CCOCC1 returned KDM4E inh 4.8%, Tau ThT inhib -1.8%, ALDH1A1 inh 8.91µM*, Tau fluor counter -4.0% and Tau fibril FP -9.5%.
Screening N#Cc1ccc(C(=O)Nc2ccc([N+](=O)[O-])cc2)c(F)c1 returned KDM4E inh -5.4%, Tau ThT inhib -16.8%, ALDH1A1 inh 4.3%, Tau fluor counter -19.0% and Tau fibril FP 4.7%.
Screening Cc1cc(C)cc(NC(=O)Nc2ccc3nc(N4CCN(C)CC4)cc(C)c3c2)c1 returned Tau ThT inhib inconclusive, Tau fluor counter 7.94µM*[quencher] and Tau fibril FP inconclusive.
Screening O=C(CN1CCOc2ccccc21)NCc1ccco1 returned HPGD block -27.0%, KDM4E inh 0.5%, Tau ThT inhib inconclusive, ALDH1A1 inh 11.2µM*, Tau fluor counter -7.5% and Tau fibril FP -8.7%.
CC1CC(C)(C)N2C(=O)C3(Nc4ccccc4S3)c3cccc1c32 (centres undefined) was read as HPGD block -10.8%, KDM4E inh -5.8%, Tau ThT inhib inconclusive, ALDH1A1 inh inconclusive, Tau fluor counter inconclusive and Tau fibril FP -4.6%.
Screening COc1ccc(NC(=O)Cn2c(=O)n(CC3CCCO3)c(=O)c3ccccc32)c(OC)c1 (centres undefined) returned KDM4E inh 0.6%, Tau ThT inhib -0.4%, ALDH1A1 inh 0.0282µM*, Tau fluor counter -2.3% and Tau fibril FP 1.7%.
CCOc1ccc(CCNC(=O)c2c(C)oc3ncnc(N4CCOCC4)c23)cc1 was read as Tau ThT inhib -12.6%, Tau fluor counter -1.2% and Tau fibril FP 8.3%.
`COc1ccc(NC(=O)C(OC(=O)c2ccc([N+](=O)[O-])o2)c2ccccc2)cc1Cl` (centres undefined) gave HPGD block -19.7%, KDM4E inh -0.1%, Tau ThT inhib -0.7%, ALDH1A1 inh 2.51µM*, Tau fluor counter 2.4% and Tau fibril FP inconclusive.
`Clc1ccc(-n2cnnn2)cc1` gave HPGD block -1.2%, KDM4E inh -4.8%, Tau ThT inhib -7.7%, ALDH1A1 inh 9.7%, Tau fluor counter -1.7% and Tau fibril FP -4.6%.
Screening Cc1ccc2cc(CN(CCO)Cc3nnnn3Cc3ccc(F)cc3)c(=O)[nH]c2c1 returned HPGD block -11.9%, KDM4E inh inconclusive, Tau ThT inhib 10.7%, ALDH1A1 inh 20µM*, Tau fluor counter 4.6% and Tau fibril FP 6.2%.
Screening CCOc1ccc(S(=O)(=O)NCc2ccco2)c2ccccc12 returned HPGD block inconclusive, KDM4E inh -11.8%, Tau ThT inhib inconclusive, ALDH1A1 inh 14.1µM*, Tau fluor counter -10.5% and Tau fibril FP -8.5%.
Screening CCc1nn(CC(=O)N2CCCCC2)c(=O)c2cc3sccc3n12 returned Tau ThT inhib -14.6%, Tau fluor counter -19.0% and Tau fibril FP -1.8%.
